CHO-K1 Ca ag = M1 agonist counterscreen hit in parental CHO-K1 cells; Fluo-8 calcium fluorescence; scaled to maximal ATP response, vehicle zero; activation, % at 3 µM; 360,000 tested, 0.48% active; AID 602248; in the data active = activation above about 15%;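 note: untransfected CHO-K1 host cells lacking M1 receptor as counterscreen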
M1 PAM = positive allosteric modulators of human M1 muscarinic receptor; P11229; CHO-K1 hM1, Fluo-8 calcium fluorescence, ACh EC20; 0% = ACh EC20, 100% = maximal ACh; activation, % at 3 µM; 360,000 tested, 0.088% active; AID 588819; in the data active = activation above about 19%, passing the limit was not always enough
Target sequence (P11229 whole entry, looked up): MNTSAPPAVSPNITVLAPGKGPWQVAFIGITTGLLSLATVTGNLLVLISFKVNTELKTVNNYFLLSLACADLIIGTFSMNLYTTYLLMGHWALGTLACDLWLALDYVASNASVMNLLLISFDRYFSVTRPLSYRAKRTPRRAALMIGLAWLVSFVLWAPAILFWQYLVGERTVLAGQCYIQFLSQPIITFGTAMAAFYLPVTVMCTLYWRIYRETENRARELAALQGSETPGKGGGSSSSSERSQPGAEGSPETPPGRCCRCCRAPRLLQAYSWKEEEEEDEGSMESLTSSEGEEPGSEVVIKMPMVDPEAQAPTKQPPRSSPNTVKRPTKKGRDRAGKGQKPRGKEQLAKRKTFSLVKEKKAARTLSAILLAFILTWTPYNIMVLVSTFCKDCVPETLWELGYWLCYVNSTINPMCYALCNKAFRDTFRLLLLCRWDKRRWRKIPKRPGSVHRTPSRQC
CHO-K1 Ca antag = counter-screen for M1 antagonists: effect in parental CHO-K1 cells; ATP-induced calcium, Fluo-8 fluorescence; inhibition, % at 3 µM; 360,000 tested, 0.6% active; AID 602250;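 active = inhibition above a per-plate cutoff, the plate's mean sample inhibition plus 3 SD, cut at about 24% in these data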
M1 antag = antagonists of human M1 muscarinic receptor. CHO-K1 hM1, Fluo-8 calcium fluorescence, ACh EC80 antagonist. P11229. 360,000 tested, 1.3% active. AID 588852. inhibition, % at 3 µM;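 active = percent inhibition above its own plate's cutoff, namely the mean of that plate's compound wells plus 3 SD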;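 note: peak over basal fluorescence ratio during 140 s after agonist addition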
CHO-K1 Ca PAM = nonselective activator or artifact in parental CHO-K1 calcium assay | 360,000 tested, 0.02% active | activation, % at 3 µM | ATP EC20, Fluo-8 calcium fluorescence; 0% at ATP EC20, 100% at ATP max | AID 602247;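 active = activation above the run cutoff, the mean activation of all test compounds plus 3 SD, cut at about 40% in these data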;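 note: peak over basal fluorescence ratio in a 140 s read after ATP addition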
CHRM1 agonist = human M1 muscarinic receptor agonism | P11229 | CHO-K1 hM1, Fluo-8 calcium fluorescence, agonist mode; 0% DMSO, 100% acetylcholine EC100 | activation, % at 3 µM | 360,000 tested, 0.33% active;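 active = activation above the run's mean compound activation plus 3 SD, cut at about 16% in these data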;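 note: peak over basal fluorescence ratio within a 140 s kinetic read after compound addition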
Large screens that a line does not name were inactive. Sampled rows, rich in hits. Any-hit rate of the full collection: about 2.3%.

Cc1cc(C)n(CC(=O)c2cccc([N+](=O)[O-])c2)n1	CHO-K1 Ca ag 17
COc1cccc(N2CCN(CC(=O)Nc3ccccc3C(=O)NCCc3ccccc3)CC2)c1	none
Cc1nc2sccn2c(=O)c1S(=O)(=O)NCc1ccccc1	CHO-K1 Ca antag 25
Cn1c(SCCN2CCCC2)nnc1C1CCN(S(=O)(=O)c2cccc(F)c2)CC1	M1 antag 63
O=C(Nc1cccc(S(=O)(=O)N2CCOCC2)c1)c1cnccn1	none
O=C(O)c1ccccc1C(=O)Nc1ccc(Br)c(C(F)(F)F)c1	none
COc1ccc(-c2nc(CC(=O)Nc3cccc(S(=O)(=O)NC4=NCCC4)c3)cs2)cc1	none
CCc1nc2ccc(C(=O)NCCCN(C)C)cn2c1N(C)CCCc1ccccc1	none
S=C(NCc1ccncc1)Nc1cc(Cl)cc(Cl)c1	CHO-K1 Ca antag 27.3
O=C(CCn1c(=S)oc2ccccc21)Nc1ccccc1F	CHO-K1 Ca antag 26
Cc1nc2c(o1)CCc1ccccc1C2N1CCN(C)CC1 (centres undefined)	M1 antag 99
CN(C)CCCN(Cc1ccccc1)C(=S)NCc1ccccc1	none
O=C(c1ccc2c3c(cccc13)CC2)C1CCCN(Cc2ccncc2)C1 (centres undefined)	none
CC(C)CN(C(=O)c1cccc(S(=O)(=O)N2CCN(Cc3ccccc3)CC2)c1)C1CCS(=O)(=O)C1 (centres undefined)	M1 PAM 24.7
CC(C)c1c(C(=O)N/N=C/c2ccsc2)nnn1-c1nonc1N	CHO-K1 Ca ag 22.3, CHRM1 agonist 27.8
O=C(Nc1ccccc1)Nc1cc(Cl)cc(Cl)c1	CHO-K1 Ca antag 24
O=C(CSc1nc(C(F)(F)F)cc(=O)[nH]1)Nc1cccc2ccccc12	M1 PAM 24
CC(C)(O)C#Cc1ccc(CN2CCN(C3CCCCC3)C(CCO)C2)s1 (centres undefined)	none
O=C(Nc1nnc(SCc2ccccn2)s1)C1CC(=O)N(c2ccc(F)cc2)C1 (centres undefined)	M1 antag 25
CCSc1nc(O)c(Cc2ccccc2)c(=O)[nH]1	CHO-K1 Ca antag 30.6
COc1ccc(C(=O)OCC[N+]2(C)CCCCC2)cc1	none
COC(=O)C1CC(O)CN1C(=O)Nc1cccc(C(F)(F)F)c1 (centres undefined)	CHO-K1 Ca antag 29.1
Cn1ccnc1C1CCCCN1Cc1nc(Cc2ccccc2F)no1 (centres undefined)	M1 antag 98.6
CCN(CC)CCOC(=O)C1(c2ccc([N+](=O)[O-])cc2)CCCC1	M1 antag 96
CC(C)(C)C1CCC2(CC1)C(C#N)=C(SCC(=O)Nc1ccccc1)NC(=O)C2C#N (centres undefined)	CHO-K1 Ca antag 27
CCOC(=O)C1CCN(C(=O)CCC(=O)NCCc2ccc(Cl)cc2)CC1	none
CN(CC(=O)Nc1cccc(F)c1)C(=O)CCNC(=O)c1ccco1	none
CN1CCN(Cc2cn[nH]c2-c2ccc(F)cc2F)[C@@H](c2ccccc2)C1	M1 antag 21, CHRM1 agonist 46
CC1CCCCC1NC(=O)CN1CCC(NC(=O)C(C)(C)C)CC1 (centres undefined)	none
CCOC(=O)C1CCCN(Cc2nc(N)nc(Nc3ccccc3OC)n2)C1 (centres undefined)	CHRM1 agonist 20
C[C@@H](NC(=O)Cn1cnc2c(OCc3ccccc3)ncnc21)c1cccc2ccccc12	CHRM1 agonist 33
C[N+]1(C)CCCC(OC(=O)C(O)(c2ccccc2)c2ccccc2)C1 (centres undefined)	M1 antag 99
CC(Cc1ccccc1)NC(=O)CSc1nc2nc3c(cc2c(=O)n1-c1ccccc1)COC(C)(C)C3 (centres undefined)	CHRM1 agonist 16
COc1ccc(-n2c(C)cc(C(=O)COC(=O)Cn3cnc4ccccc43)c2C)cc1	CHO-K1 Ca antag 33, M1 antag 20
O=C(CCc1nc2ccccc2c(=O)[nH]1)NCCN1C(=O)S/C(=C\c2ccc(Cl)cc2Cl)C1=O	M1 antag 26
COc1cc(-c2cc3nc(NCc4cccc(Cl)c4)ccn3n2)cc(OC)c1OC	none
Cc1noc(C)c1S(=O)(=O)N(C)C[C@H]1Oc2ccc(NC(=O)Cn3cnnn3)cc2C(=O)N([C@H](C)CO)C[C@@H]1C	none
CN(C)CCOC1c2ccccc2CSc2ccccc21 (centres undefined)	M1 antag 99
